Records with an inconclusive call do not appear. Some compounds were tested as several samples or in several runs, with calls that do not always agree. Active and inactive are the calls of the source. Unless noted, the call rests on the fitted dose curve; in most records, active means well fitted curve in the direction sought with a large enough effect in the repeat runs; inconclusive means weak or mixed curves; inactive means no such curve, though single readings can be large; an effect the other way counts as inactive or inconclusive.
Key:
[1] = qHTS assay to identify small molecule agonists of the RXR signaling pathway - cell viability counter screen (AID 1159529); further: series mostly up to about 77 µM; nearly all actives have a fitted effect of over 50% in size
Outline: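 Cell viability is measured by CellTiter-Glo luminescence, 30 min at room temperature, in wells already read for beta-lactamase. Engineered HEK 293T cells (RXR-alpha-UAS-bla) are dosed 16 hr at 37 C. Tetraoctyl ammonium bromide serves as positive control.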

[2] = qHTS assay to identify small molecule antagonists of the retinoid acid receptor (RAR) signaling pathway - cell viability counter screen (AID 1159551); further: nearly all actives have a fitted effect of over 35% in size
Outline: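 Retinol-stimulated (1 uM final) C3RL4 cells, compound 6 h, 37 C; readout CellTiter-Glo luminescence (ATP) after 30 min RT incubation.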

[3] = qHTS assay to identify small molecule antagonists of the retinoic acid receptor (RAR) signaling pathway (AID 1159552; further: nearly all actives have a fitted effect of over 50% in size)
Outline: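 Quantitative HTS in C3RL4 RARE-luciferase reporter cells. Compounds were added with 1 uM (final) retinol; luminescence was read after 6 hr.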

[4] = qHTS assay to identify small molecule agonists of the retinoic acid receptor (RAR) signaling pathway (AID 1159553)
Outline: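 Reporter readout comes from luciferase under RARE control in C3RL4 cells; compound exposure lasts 6 hr at 37 C in 5% CO2, and luminescence is recorded following a 30 min room-temperature incubation with reagent.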

[5] = qHTS assay to identify small molecule antagonists of the estrogen related receptor (ERR) signaling pathway - cell viability counter screen (AID 1224818); further: series mostly up to about 46 µM
Outline: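 After a 6 h pre-incubation, ERR cells were dosed by pin tool with compounds, positive/negative controls or DMSO alone. Following 17.5 h at 37 C and 30 min with CellTiter-Fluor, fluorescence was recorded.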

[6] = qHTS assay to identify small molecule antagonists of the estrogen related receptor (ERR) signaling pathway (AID 1224819;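 further: luminescence from an ERR-driven luciferase reporter measured with One-Glo reagent; series mostly up to about 46 µM; nearly all actives have a fitted effect of over 50% in size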)
Outline: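 Luminescence readout (One-Glo, 30 min, RT) of ERR cell line after 18 h compound exposure at 37 C; cells seeded 2,000/well, pre-incubated 6 h, compounds pinned from DMSO stocks.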

[7] = qHTS assay to identify small molecule agonists of the estrogen related receptor (ERR) signaling pathway (AID 1224820)
Outline: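 Cells: ERR line from NTP, 2,000/well. Pre-incubation 6 h, 37 C/5% CO2. Compound (DMSO) pin transfer, 18 h 37 C. One-Glo, 30 min RT, luminescence.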

[8] = test system: estrogen-related receptor alpha (ERRalpha) with PGC-1alpha coactivator, human; experiment: qHTS assay to identify small molecule antagonists of the estrogen related receptor signaling pathway with the pleiotropic PPARgamma coactivator (PGC) (AID 1224821; calls by dose curve;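 further: series mostly up to about 46 µM; lower luminescence signal means antagonism of PGC/ERR signalling; nearly all actives have a fitted effect of over 50% in size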)
Outline: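 Luminescent read-out (One-Glo, 30 min at room temperature) following 18 h treatment of PGC/ERR cells at 37 C with compounds delivered in DMSO. Cells had settled 6 h at 37 C/5% CO2 before dosing.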

[9] = qHTS assay to identify small molecule antagonists of the estrogen related receptor signaling pathway with the pleiotropic PPARgamma coactivator (PGC) cell viability counter screen (AID 1224822; further: series mostly up to about 46 µM)
Outline: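 PGC/ERR cells were plated at 2,000 per well and allowed 6 h to settle before compound addition. Following 17.5 h at 37 C, CellTiter-Fluor reagent was added and fluorescence was read 30 min later.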

[10] = qHTS assay to identify small molecule agonists of the estrogen related receptor signaling pathway with the pleiotropic PPARgamma coactivator (PGC) (AID 1224823)
Outline: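 Steps: plate PGC/ERR cells at 2,000 cells/well; incubate 6 h, 37 C/5% CO2; pin-transfer compounds (DMSO); incubate 18 h, 37 C; add One-Glo; 30 min RT; read luminescence.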

[11] = qHTS assay to identify small molecule antagonists of the estrogen related receptor (ERR) signaling pathway from Tox21 library - cell viability counter screen (AID 1224834); further: nearly all actives have a fitted effect of over 30% in size
Outline: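 After 17.5 h of compound exposure at 37 C, ERR cells are incubated with CellTiter-Fluor for 30 min and fluorescence intensity serves as the viability measure.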

[12] = molecular target: Luciferin 4-monooxygenase (Photinus pyralis) (UniProt P08659); experiment: qHTS assay to identify small molecule inhibitors of firefly luciferase (AID 1224835); further: series mostly up to about 120 µM; nearly all actives have a fitted effect of over 25% in size
Outline: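 Biochemical qHTS: compounds run as interplate titrations against purified firefly enzyme, with D-luciferin and ATP each at its KM concentration. Light output recorded by CCD imaging.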

[13] = qHTS assay to identify small molecule agonists of the constitutive androstane receptor (CAR) signaling pathway - cell viability counter screen (AID 1224836); further: series mostly up to about 92 µM; nearly all actives have a fitted effect of over 45% in size
Outline: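 Counter screen multiplexed with the CAR reporter readout: HepG2 cells co-transfected with hCAR and the CYP2B6-2.2kb construct receive a 15-concentration compound series and 0.75 uM PK11195 (final), then CellTiter-Fluor fluorescence is read after 23 h.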

[14] = qHTS assay to identify small molecule antagonists of the estrogen related receptor signaling pathway with the pleiotropic PPARgamma coactivator (PGC) from Tox21 10K library - cell viability counter screen (AID 1224840; active means well fitted cell-killing curve with a large enough effect in the repeat runs, not every such curve was filed as active; further: nearly all actives have a fitted effect of over 40% in size)
Outline: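 Following seeding of 2,000 PGC/ERR cells/well and 6 hours' incubation, test compounds were delivered in DMSO. The plates then sat 17.5 hours at 37 C before a fluorogenic live-cell protease reagent (CellTiter-Fluor) was read after 30 min.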

[15] = qHTS assay to identify small molecule antagonists of the estrogen related receptor signaling pathway with the pleiotropic PPARgamma coactivator (PGC) from Tox21 10K library (AID 1224841; call rule not given here; further: potency means the concentration at half of the fitted maximal effect)
Outline: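 qHTS antagonist format: PGC/ERR cells, 2k/well, compound in DMSO by pin transfer after 6 h attachment, 18 h treatment at 37 C, One-Glo luminescence read at 30 min.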

[16] = qHTS assay to identify small molecule agonists of the estrogen related receptor signaling pathway with the pleiotropic PPARgamma coactivator (PGC) from Tox21 10K library (AID 1224842); further: nearly all actives have a fitted effect of over 15% in size
Outline: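 PGC/ERR reporter cell line, 2,000 cells per well, incubated 6 h at 37 C before 23 nL compound in DMSO was added. After 18 h at 37 C, One-Glo luminescence read following 30 min at room temperature.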

[17] = molecular target: Thyrotropin receptor (Homo sapiens) (UniProt P16473); experiment: qHTS assay to identify small molecule agonists of the thyroid stimulating hormone receptor (TSHR) signaling pathway (AID 1224843; calls by dose curve; further: nearly all actives have a fitted effect of over 45% in size)
Outline: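 TSHR-HEK293 cells in agonist mode, 30 min room-temperature step, then cAMP measured by competitive HTRF (cAMP-d2 with anti-cAMP cryptate) after 1 h at room temperature. Tested at 15 concentrations in triplicate.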

[18] = qHTS assay to identify small molecule antagonists of the constitutive androstane receptor (CAR) signaling pathway - cell viability counter screen (AID 1224837); further: series mostly up to about 92 µM; nearly all actives have a fitted effect of over 45% in size
Outline: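 Counter screen run in HepG2-CYP2B6-hCAR cells: 4 hr settle, compound titration (15 concentrations) with 50 nM CITCO, 23 hr at 37 C/5% CO2, CellTiter-Fluor fluorescence.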

[19] = molecular target: Nuclear receptor subfamily 1 group I member 3 (Homo sapiens) (UniProt Q14994); experiment: qHTS assay to identify small molecule antagonists of the constitutive androstane receptor (CAR) signaling pathway (AID 1224838);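 further: HepG2 cells stably expressing hCAR with CYP2B6 luciferase reporter stimulated by CITCO; nearly all actives have a fitted effect of over 40% in size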
Outline: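 Cell line: HepG2 double-stable for hCAR and CYP2B6-2.2kb reporter. Agonist: CITCO, 50 nM final. Compounds: 15 concentrations, 24 h, 37 C. Detection: ONE-Glo luminescence.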

[20] = molecular target: Nuclear receptor subfamily 1 group I member 3 (Homo sapiens) (UniProt Q14994); experiment: qHTS assay to identify small molecule agonists of the constitutive androstane receptor (CAR) signaling pathway (AID 1224839); further: series mostly up to about 92 µM; nearly all actives have a fitted effect of over 15% in size
Outline: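 A 15-concentration quantitative screen uses HepG2 cells co-transfected stably with human CAR and CYP2B6-2.2kb reporter. Treatment lasts 24 h with 0.75 uM PK11195 final present; ONE-Glo luminescence is the signal.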

Measured: Potency

Chain of Luciferin 4-monooxygenase (Photinus pyralis) (P08659 whole entry, looked up): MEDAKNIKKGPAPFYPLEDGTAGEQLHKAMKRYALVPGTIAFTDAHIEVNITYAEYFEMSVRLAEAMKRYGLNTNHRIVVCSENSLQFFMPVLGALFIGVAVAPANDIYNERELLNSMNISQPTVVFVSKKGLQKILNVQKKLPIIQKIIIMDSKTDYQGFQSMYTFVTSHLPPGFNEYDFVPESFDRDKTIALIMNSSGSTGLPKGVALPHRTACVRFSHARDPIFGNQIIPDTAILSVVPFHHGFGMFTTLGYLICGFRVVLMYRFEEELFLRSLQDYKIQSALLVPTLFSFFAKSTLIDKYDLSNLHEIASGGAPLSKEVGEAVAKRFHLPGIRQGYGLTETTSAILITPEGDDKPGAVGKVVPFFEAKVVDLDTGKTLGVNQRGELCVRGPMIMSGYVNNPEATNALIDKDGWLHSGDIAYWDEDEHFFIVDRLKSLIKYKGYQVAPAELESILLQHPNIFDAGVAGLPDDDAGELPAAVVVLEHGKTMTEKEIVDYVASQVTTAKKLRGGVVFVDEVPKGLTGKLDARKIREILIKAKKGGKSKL
Chain of Nuclear receptor subfamily 1 group I member 3 (Homo sapiens) (Q14994 whole entry, looked up): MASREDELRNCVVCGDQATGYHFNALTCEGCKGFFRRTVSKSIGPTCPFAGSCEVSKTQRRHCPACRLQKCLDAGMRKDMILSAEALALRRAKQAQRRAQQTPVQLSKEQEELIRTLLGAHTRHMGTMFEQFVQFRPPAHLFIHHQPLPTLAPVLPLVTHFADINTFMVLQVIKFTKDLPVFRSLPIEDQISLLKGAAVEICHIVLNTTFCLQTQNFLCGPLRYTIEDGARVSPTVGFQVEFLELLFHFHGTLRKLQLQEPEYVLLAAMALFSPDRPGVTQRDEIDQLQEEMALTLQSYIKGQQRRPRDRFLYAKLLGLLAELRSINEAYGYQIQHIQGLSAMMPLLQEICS
Chain of Thyrotropin receptor (Homo sapiens) (P16473 whole entry, looked up): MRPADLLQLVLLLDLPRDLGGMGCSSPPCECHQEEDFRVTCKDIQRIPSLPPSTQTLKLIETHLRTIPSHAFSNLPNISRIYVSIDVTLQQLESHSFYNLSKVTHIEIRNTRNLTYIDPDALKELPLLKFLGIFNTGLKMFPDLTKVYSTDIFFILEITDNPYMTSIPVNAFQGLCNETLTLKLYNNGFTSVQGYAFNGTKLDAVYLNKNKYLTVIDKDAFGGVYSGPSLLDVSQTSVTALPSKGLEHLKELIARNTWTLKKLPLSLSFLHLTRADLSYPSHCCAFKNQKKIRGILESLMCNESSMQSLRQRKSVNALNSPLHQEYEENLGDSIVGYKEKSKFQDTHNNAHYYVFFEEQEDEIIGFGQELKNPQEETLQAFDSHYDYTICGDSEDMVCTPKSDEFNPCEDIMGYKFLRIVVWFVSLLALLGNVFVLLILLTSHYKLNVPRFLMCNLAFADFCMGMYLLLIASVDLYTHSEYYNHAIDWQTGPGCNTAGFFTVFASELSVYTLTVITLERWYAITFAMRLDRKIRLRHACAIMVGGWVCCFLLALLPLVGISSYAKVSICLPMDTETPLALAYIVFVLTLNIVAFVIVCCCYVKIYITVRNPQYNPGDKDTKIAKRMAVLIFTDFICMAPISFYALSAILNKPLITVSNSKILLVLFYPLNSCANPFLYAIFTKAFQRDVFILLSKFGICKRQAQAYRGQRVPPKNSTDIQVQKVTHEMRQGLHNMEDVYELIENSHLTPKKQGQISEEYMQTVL

CN(C)CCOC(=O)COc1ccc(Cl)cc1
inactive: [1] | [2] | [3] | [4] | [5] | [6] | [7] | [8] | [9] | [10] | [11] | [12] | [13] | [14] | [15] | [16] | [17]

CCCCCCCCCCN
inactive: [1] | [2] | [3] | [4] | [11] | [12] | [13] | [18] | [19] | [20] | [14] | [17]

CC1(C)S[C@@H]2[C@H](NC(=O)COc3ccccc3)C(=O)N2[C@H]1C(=O)O
inactive: [1] | [2] | [3] | [4] | [11] | [12] | [13] | [18] | [19] | [20] | [15] | [16] | [17]

COC(=O)c1cccnc1
inactive: [1] | [2] | [3] | [4] | [11] | [12] | [13] | [19] | [20] | [14] | [15] | [16] | [17]

CN(C)c1ccc(Cc2ccc(N(C)C)cc2)cc1
inactive: [1] | [2] | [3] | [4] | [11] | [12] | [13] | [14] | [15] | [16]

CC(C)CC(C)O (configuration not stated)
inactive: [1] | [2] | [3] | [4] | [11] | [12] | [13] | [18] | [19] | [20] | [17]

Nc1nc(N)nc(-c2ccccc2)n1
inactive: [1] | [2] | [3] | [4] | [11] | [12] | [13] | [18] | [19] | [20] | [14] | [17]

CCCCCC(=O)O
54.5 µM (active) and inactive: [15]
inactive: [1] | [2] | [3] | [4] | [11] | [12] | [13] | [18] | [14] | [16] | [17]

C=CC(C)CCCC(C)(C)O (configuration not stated)
inactive: [1] | [2] | [3] | [4] | [11] | [12] | [13] | [19] | [20] | [14] | [17]

CC(=O)OCc1ccco1
inactive: [1] | [2] | [3] | [4] | [11] | [12] | [13] | [19] | [20] | [14] | [15] | [16] | [17]

OCc1ccccc1
inactive: [1] | [2] | [3] | [4] | [11] | [12] | [13] | [18] | [19] | [20] | [14] | [15] | [16] | [17]

c1ccc(Oc2ccccc2)cc1
inactive: [1] | [2] | [3] | [4] | [12] | [13] | [18] | [19] | [20] | [14] | [17]

COc1ccc(CCC(C)=O)cc1
inactive: [1] | [2] | [3] | [4] | [11] | [12] | [13] | [17]

CCNc1cccc(C)c1
inactive: [1] | [2] | [3] | [4] | [11] | [12] | [13] | [18] | [19] | [20] | [14] | [15] | [16] | [17]

O=C(O)c1ccccc1C(=O)O
inactive: [1] | [2] | [3] | [4] | [11] | [12] | [13] | [19] | [20] | [17]

NCCN1CCNCC1
inactive: [1] | [2] | [3] | [4] | [11] | [12] | [13] | [19] | [20] | [14] | [17]

Source: PubChem BioAssay (Tox21)
